Bioassay records deposited in PubChem BioAssay by National Center for Advancing Translational Sciences (NCATS).
This is a sample that favours compounds with a hit; in the whole collection about 6.4% have one here.
RORg inh: blocks mouse ROR gamma transcriptional activity | P51450 | Drosophila S2 Gal4-RORgamma UAS-luciferase reporter, 20 h | Potency, µM (series often up to 53.6 µM), without a hit: top-dose activity change, negative = inhibition, actives largely listed as inhibitors | 5.4% of 310,000 active | AID 2551; also: nearly all actives have a fitted effect of over 60% in size
Target sequence (P51450 whole entry, looked up, the tested form may be a part): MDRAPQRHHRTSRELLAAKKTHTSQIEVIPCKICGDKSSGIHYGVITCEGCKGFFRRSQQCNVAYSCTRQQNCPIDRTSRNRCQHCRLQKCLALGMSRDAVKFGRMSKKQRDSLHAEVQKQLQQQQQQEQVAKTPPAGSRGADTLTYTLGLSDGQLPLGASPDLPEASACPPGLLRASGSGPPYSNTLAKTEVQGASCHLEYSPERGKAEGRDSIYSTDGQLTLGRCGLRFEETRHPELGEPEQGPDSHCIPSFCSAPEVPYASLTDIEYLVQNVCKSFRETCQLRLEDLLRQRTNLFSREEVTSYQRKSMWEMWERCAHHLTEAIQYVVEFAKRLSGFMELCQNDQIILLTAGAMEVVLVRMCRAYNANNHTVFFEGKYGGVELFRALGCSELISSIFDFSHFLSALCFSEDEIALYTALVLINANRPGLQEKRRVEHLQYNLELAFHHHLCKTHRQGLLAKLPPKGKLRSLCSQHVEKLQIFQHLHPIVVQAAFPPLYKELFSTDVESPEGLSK
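Luciferase reporter read in Schneider cells carrying Gal4-RORγ (mouse) and UAS-Photinus luciferase; cells given compound 1 h before 700 uM copper sulfate induction, then incubated 20 h at ambient temperature.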
KinaseGlo FLuc: blocks Kinase-Glo luciferase, a counter-screen artifact | Kinase-Glo luciferase, ATP luminescence, 8 min | Potency, µM (series often up to 38.3 µM), inactives show at the highest dose activity change, negative = inhibition, hits mostly inhibitors | 0.28% of 200,000 active | AID 1379; also: nearly all actives have a fitted effect of over 60% in size
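Luminescence was the read-out, taken after 8-minute incubation at ambient temperature. Luciferase turned over luciferin with 10 uM ATP in imidazole pH 7.2 buffer containing KCl, MgCl2, Tween 20 and BSA.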
Gal4-VP16 FLuc: counter-screen for ROR gamma inhibitors: Gal4-VP16 reporter; Drosophila S2 Gal4-VP16 UAS-luciferase, luminescence, 20 h; 3.5% of 310,000 active; Potency, µM (titrated, usually from 53.6 µM), for the others: at the top dose activity, negative = inhibition, actives largely listed as inhibitors;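 also: Gal4-VP16 expression switched on by copper sulfate through the metallothionein promoter; nearly all actives have a fitted effect of over 50% in size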
Starred values were filed as active, the others as inactive; ? = inconclusive; . = not tested or not shown; [ ] = remark or other dose. Calls follow the shape of the dose curve; as a rule, active = well fitted curve in the direction sought with a large enough effect; inconclusive = small, poorly fitted or top-dose-only effect, or another doubt; inactive = no such curve, though single readings can be large; an effect the other way counts as inactive or inconclusive. % is scaled to controls: 0 for no effect and ±100 for the full control effect; potency is read from the fitted curve at half-maximal effect.

SMILES | RORg inh | KinaseGlo FLuc | Gal4-VP16 FLuc
S=C(N/N=C/c1ccc(Br)cc1)N1CCCCC1 | 1.4µM* | . | 0.89µM*
CCOc1ccc2cc(/C=C/C(=O)c3ccco3)c(Cl)nc2c1 | ? | 0% | ?
COc1ccccc1CNC(=O)[C@@H]1CCCN1S(=O)(=O)c1ccccc1F | -17% | . | 4%
COc1ccc(C(=O)CSc2ccc(-c3ccccc3)nn2)cc1 | 42% | 6% | 2%
CCn1ccnc1CN(C)C(=O)c1cc(COc2ccc(OC)c3ccccc23)on1 | -81% | . | 28µM*
Cc1ccc(-n2c(-c3ccncc3)n[nH]c2=S)cc1C | 26% | 6% | 4%
CN(Cc1ccc(OCC(O)CN2CCCCC2)cc1)Cc1ccnc2ccccc12 (configuration not stated) | 7.1µM* | . | 6.3µM*
O=C(NC(=S)Nc1ccc(NC(=O)c2ccco2)cc1)c1ccccc1 | -21% | -4% | -5%
CC(C)C[C@H](NC(=O)[C@H](Cc1ccccc1)n1c(=O)[nH]c2ccccc2c1=O)C(=O)N1CCC[C@H]1C(=O)O | -1% | . | -3%
OCCNC(=S)NCCc1ccccc1 | -10% | 0% | 16%
Cc1cccc(NC(=S)NC(=O)CC2CC(C)(C)OC2=O)c1 (configuration not stated) | 11µM* | 0% | -18%
Cc1cc(NC(=O)c2cc(-c3ccccc3)on2)no1 | 22% | -5% | -1%
CC(C)n1c(CSCc2ccc(Cl)cc2Cl)n[nH]c1=S | 1.4µM* | 0% | 3.2µM*
COc1ccc(NC(=S)Nc2ncccc2C)cc1OC | 6.3µM* | -7% | ?
Cn1nc(C(=O)Nc2nc3ccccc3[nH]2)c2ccccc2c1=O | ? | -1% | ?
CCSc1cnn(-c2ccccc2)c(=O)c1SCC | ? | -1% | 16%
CCCCOc1cccc(C(=O)NC(=S)Nc2cccc(NC(=O)c3ccccc3Cl)c2)c1 | ? | -1% | ?
CN1CCN(NC(=O)c2cc(-c3cccc(Cl)c3)nc3ccccc23)CC1 | ? | 2% | -26%
COc1ccc(-c2cc(C(F)(F)F)nc(S(=O)(=O)CCC(=O)N3CCOCC3)n2)cc1 | 8.9µM* | 3% | ?
CCNCc1nc2cc(Cl)ccc2c(=O)[nH]1 | 6.3µM* | . | 16µM*
CC12CN3CC(C)(CN(C1)C3c1ccc3c(c1)OCO3)C2O (configuration not stated) | 3% | . | -12%
CC(=O)c1ccc(N2CCN(C(=O)CCCn3c(=S)[nH]c4cc5c(cc4c3=O)OCO5)CC2)cc1 | 11µM* | 5% | ?
O=S1(=O)NC(=NCCOCCO)c2ccccc21 | -12% | -1% | 3%
COC(=O)C1Cc2ccccc2CN1S(=O)(=O)c1ccc(F)cc1 (configuration not stated) | -2% | . | 5%
CCOc1ccccc1N(CC(=O)Nc1ccccc1F)S(=O)(=O)c1ccccc1 | 0% | . | -5%
SMILES | RORg inh | KinaseGlo FLuc | Gal4-VP16 FLuc
O=C(/C=C/c1c(F)cccc1Cl)N1CCOCC1 | 0% | . | 21%
CCN(CC)CCNC(=O)c1ccc(CS(=O)(=O)c2ccccc2C)o1 | 0% | . | -12%
CCOc1cc(/C=C2/C(=N)N3C=CSC3=NC2=O)ccc1OCCCOc1ccccc1C | -71% | 2% | ?
CCNC(=O)NC(=O)COC(=O)CCCSc1nc2ccccc2s1 | ? | -2% | 7.9µM*
O=C(/C=C/c1ccc(Cl)cc1)Nc1nccs1 | 8.9µM* | -8% | -5%
CC1CCC(NC(=O)C2CCC(CNc3c(N4CCCCC4)c(=O)c3=O)CC2)CC1 (configuration not stated) | 22% | . | -8%
COc1ccc2c(c1-c1c3c(cc(Br)c1OC)CCCC3)CCCC2 | -4% | 0% | -3%
O=C(CN1CCN(c2ccccc2)CC1)N/N=C/c1cccc(F)c1 | -3% | -1% | -6%
Cc1ccc(C(=O)O)cc1NC(=S)NC(=O)C(c1ccccc1)c1ccccc1 | 4% | 12% | -13%
Cc1c(C(=O)NN)sc(-c2ccccc2)c1C#N | 10µM* | -3% | ?
C[C@H]1COC(=O)O1 | -6% | . | -1%
COC(=O)c1sc(NC(=S)NC(=O)c2ccccc2C)nc1C | 6.3µM* | -2% | 16µM*
CC(=O)Nc1ccc(NC(=S)Nc2ccc(F)cc2)cc1 | -26% | -2% | -2%
O=C1CC(SCc2nc3ccccc3[nH]2)C(=O)N1c1ccc(F)cc1 (configuration not stated) | ? | -2% | ?
CSc1ccc(/C=C(/NC(=O)c2ccco2)C(=O)N2CCCCCC2)cc1 | 11% | . | -1%
O=C(N=C1SC2CS(=O)(=O)CC2N1CCc1ccccc1)C1CCCCC1 (configuration not stated) | -18% | . | 3%
CCOC(=O)/C(=C\c1ccc(OC(F)F)cc1)C1=Nn2c(nnc2-c2ccc(Cl)cc2)SC1 | 6.3µM* | 3% | 5.6µM*
CC1(C)CC(=O)C2=C(C1)Nc1ncnn1C2c1cccs1 (configuration not stated) | -2% | -2% | 6%
Cc1ccc(S(=O)(=O)N/N=C/c2cc(Br)ccc2O)cc1 | 14% | . | -14%
N/C(COc1ccccc1)=N\NC(=O)c1cccnc1Oc1ccccc1 | ? | 3% | 1.4µM*
CC(=O)Nc1ccc(N2C(=O)CC(Sc3nc4ccccc4s3)C2=O)cc1 (configuration not stated) | 2.2µM* | 0% | -2%[10 µM]
COc1ccc(/C=C2\SC(c3ccc(C)cc3)=NC2=O)cc1OC | 0% | 3% | -10%[0.365 µM]
CC(=O)c1cccc(NC(=S)NCc2ccco2)c1 | -4% | 4% | 1%
C/C(=N\NC(=O)CCCNc1ccccc1)c1ccncc1 | -28% | 3% | 14%
Cc1ccc(COn2c(-c3ccc(Cl)cc3)nc3ccc([N+](=O)[O-])cc32)cc1 | 24% | -7% | -4%
SMILES | RORg inh | KinaseGlo FLuc | Gal4-VP16 FLuc
Nc1nonc1-n1nnc(C(=O)N/N=C/c2ccc(Br)cc2)c1CSC1=NCCS1 | -124% | . | ?
O=C1CC(N2CCN(c3ccc(F)cc3)CC2)C(=O)N1c1ccc2c(c1)OCO2 (configuration not stated) | 20% | -1% | 5%
CCC(Sc1nnc(-c2ccco2)n1C)C(=O)Nc1nnc(C)s1 (configuration not stated) | 8% | . | -1%
C/C(=N\NC(=O)c1ccc(F)cc1)c1ccccn1 | 0.25µM* | . | 0.4µM*
O=[N+]([O-])c1ccc(C(O)C23CN4CN(CN(C4)C2)C3)cc1 (configuration not stated) | -7% | 0% | 3%
CCc1cc(-c2nc(N)ncc2-c2csc(C)n2)c(O)cc1OC | 21% | 4% | 6%
Cc1[nH]n(C(N)=S)c(=O)c1N=Nc1ccc(S(=O)(=O)N2CCCCCC2)cc1 | 0.89µM* | -7% | 2.5µM*
Cc1ccc2c(c1)c1c(n2CC(O)CN2CCCCCC2)CCCC1 (configuration not stated) | 20% | . | -5%
O=C1COc2ccc(C(=O)CSc3nc4ccccc4c(=O)n3-c3ccc(Cl)c(Cl)c3)cc2N1 | -29% | 2% | 6%
COc1cc(C(=S)N2CCN(C(c3ccccc3)c3ccccc3)CC2)cc(OC)c1O | ? | . | -22%
COC(=O)[C@H]1O[C@@H](c2cc(OC)c(C)c(OC)c2OCc2ccccc2)[C@H](C)[C@H]2O[C@@]12C | 6% | 1% | -6%
O=C(CSc1nnnn1-c1cccnc1)Nc1cccc(Cl)c1 | -5% | . | 7%
CCc1ccc(C2CC(c3ccco3)=NN2S(C)(=O)=O)cc1 (configuration not stated) | -34% | 11µM* | -19%
